This passage reports z-score and composite z-score results from PubChem BioAssay.

Assay [1] is described as follows: optical density shifts of acrAB sulA E. coli – strain DRC41, OD650, 48 h, E. coli filamentation inducer project, primary screen (AID 1152).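 Further: E. coli MC1000 strain DRC41 lacking acrAB efflux pump and sulA.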 The settings on record: higher = more signal, called active from +8 up or from −8 down.
The nature of assay [2]: probe aLefty1 binding on compound microarray – biochemical, small-molecule microarray, 635/667 nm fluorescence, primary screen (AID 1153).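 Further: score merges spot fluorescence with signal-to-noise ratio from the scanned slide images.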 The settings on record: higher = more signal.
Assay [3] can be described thus: plasmodial surface anion channel blockers, osmotic lysis – cell-based, P. falciparum Indochina, OD700, 1 h, primary screen (AID 1154). The settings on record: P. falciparum Indochina infected RBC osmotic lysis, higher = more signal, called active from +8 up or from −8 down.
Assay [4] is described as follows: plasmodial surface anion channel blockers, osmotic lysis – cell-based, P. falciparum Indochina, OD700, 2 h, primary screen (AID 1155).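 Further: lysis reports solute entry through the parasite surface anion channel PSAC.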 The settings on record: P. falciparum Indochina infected erythrocytes, higher = more signal, called active from +8 up or from −8 down.
A short description of assay [5]: changes in parasitized red cell lysis, either direction – P. falciparum Indochina, OD700, 3 h, PSAC antagonist project, primary screen (AID 1156). The settings on record: P. falciparum-infected erythrocytes, osmotic lysis, higher = more signal, called active from +8 up or from −8 down.
Assay [6] can be described thus: plasmodial surface anion channel blockers, osmotic lysis – cell-based, P. falciparum Indochina, OD700, 18 h, primary screen (AID 1157). The settings on record: P. falciparum Indochina infected erythrocytes, osmotic lysis OD700, 18 h; higher = more signal, called active from +8 up or from −8 down.
The nature of assay [7]: S6 kinase pathway phospho-S6 level changes – cell-based, A549, cytoblot, luminescence, serum-stimulated, primary screen (AID 1158).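 Further: serum-stimulated A549 lung adenocarcinoma cells; signal is phosphorylated S6 detected by cytoblot immunostaining with HRP secondary.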 The settings on record: 5 h, higher = more signal.
For assay [8], the target named is NADPH oxidase 2 (Homo sapiens) (UniProt P04839). Put plainly: compounds shifting NOX2 Amplex Red fluorescence – cell-based, HEK293-NOX2, PMA-stimulated, NOX inhibitor project, primary screen (AID 1159). Further: test concentration not given here. The settings on record: 45 min, higher = more signal, called active from +8 up or from −8 down.
Chain of NADPH oxidase 2 (Homo sapiens) (P04839 whole entry, looked up): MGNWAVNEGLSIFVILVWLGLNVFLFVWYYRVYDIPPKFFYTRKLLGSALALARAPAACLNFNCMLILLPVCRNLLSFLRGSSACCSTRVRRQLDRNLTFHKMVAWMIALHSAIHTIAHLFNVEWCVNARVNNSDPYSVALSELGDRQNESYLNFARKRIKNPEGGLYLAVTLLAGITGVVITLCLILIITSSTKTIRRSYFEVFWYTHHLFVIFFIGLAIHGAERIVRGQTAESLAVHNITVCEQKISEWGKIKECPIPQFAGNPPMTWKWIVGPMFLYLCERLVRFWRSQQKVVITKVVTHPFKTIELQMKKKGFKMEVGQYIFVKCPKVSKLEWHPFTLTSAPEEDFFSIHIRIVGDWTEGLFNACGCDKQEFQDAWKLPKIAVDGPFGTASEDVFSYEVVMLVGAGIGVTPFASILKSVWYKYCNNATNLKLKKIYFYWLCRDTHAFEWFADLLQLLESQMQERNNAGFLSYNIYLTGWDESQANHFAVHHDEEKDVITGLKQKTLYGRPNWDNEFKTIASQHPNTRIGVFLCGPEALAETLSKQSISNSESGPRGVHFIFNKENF
Assay [9] concerns the target NADPH oxidase 4 (Homo sapiens) (UniProt Q9NPH5). The assay can be described thus: compounds shifting NOX4 Amplex Red fluorescence – cell-based, HEK293-NOX4, tetracycline-induced, NOX inhibitor project, primary screen (AID 1160). The settings on record: HEK293-NOX4, Amplex Red H2O2 fluorescence, 45 min; higher = more signal, called active from +8 up or from −8 down.
For assay [10], the target named is NADPH oxidase 5 (Homo sapiens) (UniProt Q96PH1). Put plainly: compounds shifting NOX5 Amplex Red fluorescence – cell-based, HEK293-NOX5, NOX inhibitor project, primary screen (AID 1161). The settings on record: HEK293-NOX5, ionomycin, 45 min, higher = more signal.
Chain of NADPH oxidase 5 (Homo sapiens) (Q96PH1 whole entry, looked up): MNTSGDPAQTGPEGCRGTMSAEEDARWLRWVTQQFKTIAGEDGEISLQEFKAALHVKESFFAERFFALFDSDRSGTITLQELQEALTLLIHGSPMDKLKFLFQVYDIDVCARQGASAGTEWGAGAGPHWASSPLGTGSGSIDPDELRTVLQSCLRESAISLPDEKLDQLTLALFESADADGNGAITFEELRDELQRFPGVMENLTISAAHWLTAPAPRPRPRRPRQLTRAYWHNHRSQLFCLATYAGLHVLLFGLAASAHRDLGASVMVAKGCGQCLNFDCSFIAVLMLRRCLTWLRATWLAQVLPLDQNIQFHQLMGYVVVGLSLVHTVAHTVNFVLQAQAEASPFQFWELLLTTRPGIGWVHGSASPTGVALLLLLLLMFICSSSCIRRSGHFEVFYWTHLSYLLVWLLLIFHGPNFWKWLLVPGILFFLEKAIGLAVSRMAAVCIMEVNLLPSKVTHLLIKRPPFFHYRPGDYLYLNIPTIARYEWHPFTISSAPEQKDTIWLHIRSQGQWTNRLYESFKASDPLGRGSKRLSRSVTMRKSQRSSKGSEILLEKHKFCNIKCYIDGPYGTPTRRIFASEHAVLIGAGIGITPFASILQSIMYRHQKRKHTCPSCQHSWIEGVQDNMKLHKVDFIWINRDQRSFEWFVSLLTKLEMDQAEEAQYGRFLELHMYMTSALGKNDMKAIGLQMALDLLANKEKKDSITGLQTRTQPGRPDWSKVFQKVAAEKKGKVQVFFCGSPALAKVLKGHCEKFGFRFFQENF

The source made the active and inactive calls.

Chain of NADPH oxidase 4 (Homo sapiens) (Q9NPH5 whole entry, looked up): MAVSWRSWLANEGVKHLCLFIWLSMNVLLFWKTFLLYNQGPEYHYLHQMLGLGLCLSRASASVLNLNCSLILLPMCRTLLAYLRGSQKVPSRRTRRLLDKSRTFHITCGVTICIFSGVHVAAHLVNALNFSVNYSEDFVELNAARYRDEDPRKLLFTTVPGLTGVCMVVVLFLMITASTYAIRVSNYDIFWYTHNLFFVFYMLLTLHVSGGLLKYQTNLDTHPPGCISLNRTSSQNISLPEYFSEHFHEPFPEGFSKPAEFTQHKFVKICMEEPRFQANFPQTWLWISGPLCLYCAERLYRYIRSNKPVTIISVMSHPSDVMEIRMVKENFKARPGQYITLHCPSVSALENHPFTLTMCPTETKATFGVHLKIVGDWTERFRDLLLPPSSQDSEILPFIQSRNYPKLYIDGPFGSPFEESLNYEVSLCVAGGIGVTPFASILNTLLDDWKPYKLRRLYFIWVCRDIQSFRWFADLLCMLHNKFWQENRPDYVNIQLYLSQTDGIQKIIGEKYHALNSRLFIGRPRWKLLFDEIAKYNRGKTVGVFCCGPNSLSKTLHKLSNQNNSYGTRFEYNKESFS

Take `O=C1OCC=C[C@H]2OC34C=CCN(c5ccc6ccccc6c5)C(=O)[C@H]3N(CCCO)C(=O)[C@@H]4[C@@H]12` (stereo not given in full): the z-score is 0.392 (inactive) in [1]; 0.638 (inactive) in assay [3]; -0.0892 (inactive) in assay [4]; 0.572 (inactive) in assay [5]; -1.56 (inactive) in [6]; 1.28 in assay [7]. Moreover, the results for the z-score in assay [8], in assay [9] and in [10] were 1.09 (inactive), -0.0483 (inactive) and 0.904, respectively. Also, in [2], the composite z-score was found to be 0.251.

Take `O=C(O)[C@@]1(Cc2ccccc2)N=C(c2ccc(OCCCO)cc2)O[C@H]1c1ccccc1`: the z-score is 0.922 (inactive) in assay [1]; 3.67 (inactive) in [3]; 0.132 (inactive) in [4]; -0.466 (inactive) in assay [5]; 0.445 (inactive) in assay [6]; -0.134 in assay [7]. The results for the z-score in assay [8], in assay [9] and in [10] were 0.18 (inactive), 0.864 (inactive) and 1.33, respectively. In [2], this molecule had a composite z-score of -0.251.

On to `COc1ccc(C#Cc2ccc3c(c2)[C@]2(C(=O)N3)[C@H](c3ccc(O)cc3)N3[C@H](c4ccccc4)[C@H](c4ccccc4)OC(=O)[C@H]3[C@@H]2C(=O)NC[C@H](O)c2ccccc2)cc1`, for which the z-score in assay [1] was 0.735 (inactive); in assay [3], 1.1 (inactive); in assay [4], 1.09 (inactive); in assay [5], 0.541 (inactive); in assay [6], 0.859 (inactive); in assay [7], -0.193. Besides, the z-score in assay [8] is 1.91 (inactive); in assay [9] it was -0.0599 (inactive); in assay [10], 0.22. Also, in assay [2], the composite z-score was -0.021.

As for `CCCCC(CC)C(O)C1C=CC2C(=O)N(c3ccccc3)C(=O)C2N1Nc1ccccc1` (stereo not given), the z-score in assay [1] was -1.61 (inactive); in assay [3], 1.1 (inactive); in assay [4] it was -0.627 (inactive); in [5], 2.18 (inactive); in [6] it was -1.72 (inactive); in assay [7], 1.14. Further, the z-score in [8] is -2.98 (inactive); in [9], -5.21 (inactive); in assay [10] it was -5.76. The composite z-score in [2] was 0.448.

Regarding `CC(c1ccccc1)C(O)C1C=CC2C(=O)NC(=O)C2N1Nc1ccccn1` (stereo not given), the z-score in assay [1] was -0.671 (inactive); in assay [3], 0.887 (inactive); in [4], 0.561 (inactive); in assay [5] it was -0.255 (inactive); in [6], 0.801 (inactive); in [7], -0.8. Further, the z-score is -0.479 (inactive) in assay [8], -3.8 (inactive) in assay [9] and -1.79 in assay [10]. In assay [2], this molecule yielded a composite z-score of 0.314.

With `COC(=O)[C@@]1(Cc2ccccc2)[C@H]2c3cc(C(=O)N4CCCC4)n(Cc4ccc(C)o4)c3C[C@H]2CN1C(=O)c1ccccc1`, the z-score in assay [1] is -1.71 (inactive); in [3], 1.63 (inactive); in assay [4], 0.547 (inactive); in assay [5], 0.278 (inactive); in assay [6], 0.52 (inactive); in assay [7] it was -0.504. In addition, the z-score in assay [8] is -0.254 (inactive); in [9] it was -0.867 (inactive); in assay [10] it was -1.17. The same molecule registered a composite z-score in assay [2] of 0.198.

As for `CC(C)Cc1ccc(CN2CC[C@@H](NS(=O)(=O)c3ccccc3)C2)cc1`, the z-score in assay [1] was -19.2 (active); in assay [3] it was 2.49 (inactive); in assay [4], 0.408 (inactive); in [5], 0.306 (inactive); in assay [6] it was 0.574 (inactive); in assay [7], 0.709. Also, the z-score in [8] is 0.312 (inactive); in assay [9] it was -0.907 (inactive); in assay [10], -3.68. In addition, in assay [2], the composite z-score is -0.198.

For `COc1cccc(C(=O)O[C@H]2CC[C@]3(C)C4=C(CCC3C2(C)C)[C@]2(C)CC[C@H]([C@H](C)CCCC(C)C)[C@@]2(C)CC4)c1` (stereo not given in full), the z-score is 3.47 (inactive) in [1]; -0.264 (inactive) in assay [3]; -0.611 (inactive) in [4]; -0.306 (inactive) in [5]; -1.63 (inactive) in assay [6]; 0.801 in [7]. Moreover, the z-score in [8] was -0.606 (inactive); in assay [9], 0.0302 (inactive); in assay [10] it was 0.689. Also, the composite z-score in assay [2] was 0.0752.

With `CCCCC=C[C@@H](NC(=O)c1ccc(C(=O)OC)cc1)c1ccccc1`, the z-score in assay [1] was -1.63 (inactive); in [3], 2.85 (inactive); in assay [4], 0.589 (inactive); in [5] it was 0.63 (inactive); in assay [6] it was 0.569 (inactive); in [7], 0.12. Besides, the z-score in assay [8] was -1.88 (inactive); in assay [9], -3.48 (inactive); in assay [10], 0.0463. Besides, the composite z-score in assay [2] came to 0.317.

Take `O=C1O[C@H](c2ccccc2)[C@H](c2ccccc2)N2[C@H]1[C@@H](C(=O)N1CCN(c3ncccn3)CC1)[C@]1(C(=O)Nc3ccccc31)[C@H]2c1ccc(OCCO)cc1`: the z-score in assay [1] was 2.64 (inactive); in [3], 7.83 (inactive); in assay [4], 0.395 (inactive); in [5], 0.81 (inactive); in [6], -1.32 (inactive); in assay [7] it was 2.11. For the same molecule, the z-score in assay [8] was 0.192 (inactive); in assay [9], -1.33 (inactive); in [10] it was -2.84. In addition, the composite z-score in assay [2] is -0.0221.

Take `COc1ccc(CCNC(=O)[C@@]2(c3ccc([N+](=O)[O-])cc3)CC(=O)N(CC34CC5CC(CC(C5)C3)C4)[C@@H]2c2ccc(CO)cc2)cc1`: the z-score in [1] is 0.0305 (inactive); in assay [3], 4.6 (inactive); in assay [4], 0.522 (inactive); in [5] it was 3.14 (inactive); in assay [6], -0.24 (inactive); in assay [7], 2. Besides, the z-score was -0.956 (inactive) in [8], -4.54 (inactive) in assay [9] and -3.97 in [10]. Moreover, the composite z-score in [2] came to 0.155.

On to `COCCOC(=O)N1C(=O)[C@@]2(c3cc(C#CCNC(N)=O)ccc31)[C@H](c1ccc(OCCO)cc1)N1[C@H](c3ccccc3)[C@H](c3ccccc3)OC(=O)[C@H]1[C@@H]2C(=O)N1CCc2cc(OC)c(OC)cc2C1`, for which the z-score is 0.506 (inactive) in [1]; 3.71 (inactive) in [3]; 1.89 (inactive) in [4]; 0.523 (inactive) in [5]; 1.15 (inactive) in assay [6]; 0.307 in assay [7]. Besides, the z-score in [8] was 1.89 (inactive); in [9], 1.09 (inactive); in assay [10], 0.284. Besides, in assay [2], the composite z-score is 0.308.

Turning to `O=C1N(CCS(=O)(=O)c2ccccc2)Cc2ccccc2C[C@]12N=C(c1ccc(OCCCO)cc1)O[C@@H]2c1ccccc1`, the z-score in assay [1] was 0.697 (inactive); in [3] it was 22.2 (active); in assay [4], 8.54 (active); in assay [5], 0.443 (inactive); in assay [6], 0.427 (inactive); in assay [7] it was 2.67. For the same molecule, the values for the z-score in [8], in assay [9] and in assay [10] were -0.282 (inactive), 1 (inactive) and -0.517, respectively. This molecule also yielded a composite z-score in assay [2] of 1.66.
